Experimental findings from PubChem BioAssay (EPA / NIEHS) are described below.

Records with an inconclusive call do not appear. Activity calls are given as the source filed them. The calls were made as follows, unless noted: active = hit-call score of the fitted dose curve at least 0.9, where 1 is the maximum; inconclusive = response in the unintended direction; inactive = score below 0.9.

The nature of the first experiment: CCTE_Harrill_HTTr_CellCount_MCF7: CCTE's Cell Proliferation Assessment for the High-Throughput Transcriptomics (HTTr) Platform, Harrill Lab (AID 2284012).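 Also: count of Hoechst-stained nuclei per well by high-content imaging in MCF-7 cells; cells exposed to compound for six hours; intended direction is loss of nuclei count meaning fewer cells.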 An outline of the steps:
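Chemicals in eight-point dilution series are added to MCF-7 cells for six hours, nuclei are stained with Hoechst and imaged, and per-well nuclei counts are fitted in both directions relative to DMSO controls.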
On to `Cc1oncc1C(=O)Nc1ccc(C(F)(F)F)cc1`, for which the call was inactive. On to `NC(=O)N=NC(N)=O`, for which the outcome was inactive. For `COC(=O)C1=C(C)NC(C)=C(C(=O)OCC(C)C)C1c1ccccc1[N+](=O)[O-]` (stereo not given), the compound was called inactive. Same read-out and setting: the result for `c1c[nH]cn1` reads “inactive”.

With `Nc1ncn([C@@H]2O[C@H](CO)[C@@H](O)[C@H]2O)c(=O)n1`, the compound was called inactive.

With `c1ccc(-c2ccccn2)nc1`, the outcome was inactive.

For `O=C(O)CCCC[C@@H]1SC[C@@H]2NC(=O)N[C@@H]21`, the compound was classed as inactive.

For the compound `CC1(C)O[C@@H]2C[C@H]3[C@@H]4C[C@H](F)C5=CC(=O)C=C[C@]5(C)[C@@]4(F)[C@@H](O)C[C@]3(C)[C@]2(C(=O)CO)O1`, the call was inactive. For `CCCCCCCCCCCCCCCC[n+]1ccccc1`, the compound was classed as inactive. `Cc1cc(C)c(C)cc1C`: the result was inactive.

`CN(C)c1ccc(N=Nc2ccccc2C(=O)O)cc1`: the compound was called inactive.

Consider `C=C1C2CCC(C2)C1(C)C` (stereo not given), for which the result was inactive. On to `CC(=O)[C@@]1(O)CC[C@H]2[C@@H]3C[C@H](C)C4=CC(=O)C=C[C@]4(C)[C@@]3(F)[C@@H](O)C[C@@]21C`, for which the outcome was inactive. As for `CCCOC(=O)CCCCC(=O)OCCC`, the compound was classed as inactive.

With `CCCCOCCOC(=O)COc1nc(Cl)c(Cl)cc1Cl`, the call was inactive. Consider `C=C(C)[C@H]1CC=C(C)CC1`, for which the outcome was inactive.

In the case of `O=c1c2ccccc2oc2ccccc12`, the compound was classed as inactive. For `CC/C=C\C/C=C\C/C=C\CCCCCCCC(=O)O`, the compound was called inactive. With `COc1ccc(-c2coc3cc(O)ccc3c2=O)cc1`, the outcome was inactive. The same measure, in the same setting: with `CC1(C)O[C@@H]2C[C@H]3[C@@H]4C[C@H](F)C5=CC(=O)CC[C@]5(C)[C@H]4[C@@H](O)C[C@]3(C)[C@]2(C(=O)CO)O1` the entry was “inactive”; with `O=C(Nc1ccccc1)c1ccccc1O`, “inactive”; with `O=C(Nc1cccc(C(F)(F)F)c1)c1cc(Br)cc(Br)c1O`, “inactive”. Regarding `CCCCC(CC)COC(=O)c1ccccc1` (stereo not given), the compound was called inactive. Take `C1=Cc2ccccc2C1`: the compound was classed as inactive. On the same count and under the same terms, the result for `CC(=O)Nc1nnc(S(N)(=O)=O)s1` reads “inactive”.

As to `Nc1ccc(N=Nc2ccccc2)c(N)n1`, the compound was classed as inactive. Regarding `CCN(Cc1cccc(S(=O)(=O)O)c1)c1ccc(C(=C2C=CC(=[N+](CC)Cc3cccc(S(=O)(=O)[O-])c3)C=C2)c2ccccc2)cc1`, the compound was called inactive. Same read-out and setting: the result for `NC(=O)OCC(COC(N)=O)c1ccccc1` reads “inactive”. `C[C@]12C=CC(=O)C=C1CC[C@@H]1[C@@H]2[C@@H](O)C[C@@]2(C)[C@H]1CC[C@]2(O)C(=O)CO`: the compound was classed as inactive. For `CCCCC(CC)COC(=O)c1ccccc1O` (stereo not given), the compound was classed as inactive. Same read-out and setting: the result for `CC(=O)[C@H]1[C@H](C#N)C[C@H]2[C@@H]3CC=C4C[C@@H](O)CC[C@]4(C)[C@H]3CC[C@@]21C` reads “inactive”.

A further experiment in a line: CCTE_Shafer_MEA_acute_burst_number: CCTE's Neural Acute Assay for Single-Electrode Bursts, Shafer Lab (AID 2284013; active = hit-call score of the fitted dose curve at least 0.9, where 1 is the maximum; inactive = score below 0.9). An outline of the steps:
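Rat cortical cultures, DIV 13/15; 40 min baseline, then 40 min with compound 0.03-40 uM, 37 C. Spikes: 300-5000 Hz band-pass, threshold 8x rms noise. Readout = % change in single-electrode bursts vs baseline, loss-of-signal fit.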
`CCOC(=O)c1ccccc1C(=C1C=C(Br)C(=O)C(Br)=C1)c1cc(Br)c(O)c(Br)c1`: the compound was classed as inactive. Turning to `Nc1ncn([C@@H]2O[C@H](CO)[C@@H](O)[C@H]2O)c(=O)n1`, the AC50 is 0.0142 µM (active). `CCCCC(CC)COC(=O)c1ccccc1O` (stereo not given): the result was inactive.

The nature of another experiment: CCTE_Shafer_MEA_acute_burst_duration_mean: CCTE's Neural Acute Assay for Mean Burst Duration, Shafer Lab (AID 2284014; active = hit-call score of the fitted dose curve at least 0.9, where 1 is the maximum; inactive = score below 0.9;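 also: hits are decreases in mean burst duration relative to DMSO controls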). An outline of the steps:
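Primary rat cortical neurons on 16-electrode MEA wells, treated on DIV 13 or 15 with compound (0.03-40 uM; ≥3 wells each). 40-min baseline and 40-min exposure recordings at 37 C; percent change in mean burst duration per well versus DMSO.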
With `CCOC(=O)c1ccccc1C(=C1C=C(Br)C(=O)C(Br)=C1)c1cc(Br)c(O)c(Br)c1`, the call was inactive.

As for `Nc1ncn([C@@H]2O[C@H](CO)[C@@H](O)[C@H]2O)c(=O)n1`, the compound was called inactive. For `CCCCC(CC)COC(=O)c1ccccc1O` (stereo not given), the outcome was inactive.

A short description of the next experiment: CCTE_Shafer_MEA_acute_per_burst_spike_number_mean: CCTE's Neural Acute Assay for Average Number of Spikes Per Burst, Shafer Lab (AID 2284015; active = hit-call score of the fitted dose curve at least 0.9, where 1 is the maximum; inactive = score below 0.9;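 also: hits are decreases in mean spikes per burst versus baseline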). The procedure, abridged:
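We recorded spontaneous network firing of rat cortical neurons for 40 min before and 40 min during exposure to compound at 0.03-40 uM, at 37 C. Spikes were detected adaptively at 8x rms noise, and the change in average spikes per burst was fitted against DMSO.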
As to `CCOC(=O)c1ccccc1C(=C1C=C(Br)C(=O)C(Br)=C1)c1cc(Br)c(O)c(Br)c1`, the compound was called inactive. Take `Nc1ncn([C@@H]2O[C@H](CO)[C@@H](O)[C@H]2O)c(=O)n1`: the AC50 is 5 µM (active).

In the case of `CCCCC(CC)COC(=O)c1ccccc1O` (stereo not given), the compound was called inactive.

Another experiment in a line: CCTE_Shafer_MEA_acute_interburst_interval_mean: CCTE's Neural Acute Assay for Mean Interburst Interval, Shafer Lab (AID 2284016; active = hit-call score of the fitted dose curve at least 0.9, where 1 is the maximum; inactive = score below 0.9;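 also: percent change of mean interburst interval versus each well's own pre-dose baseline; curves fitted for decrease in interburst interval relative to DMSO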). An outline of the steps:
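MEA recording of spontaneous network bursting in primary rat cortical cultures; mean interburst interval was compared before and after a 40-min compound exposure (0.03-40 uM) and expressed as percent change, relative to DMSO.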
In the case of `CCOC(=O)c1ccccc1C(=C1C=C(Br)C(=O)C(Br)=C1)c1cc(Br)c(O)c(Br)c1`, the result was inactive. `Nc1ncn([C@@H]2O[C@H](CO)[C@@H](O)[C@H]2O)c(=O)n1`: the AC50 was 7.71 µM (active). `CCCCC(CC)COC(=O)c1ccccc1O` (stereo not given): the AC50 is 7.5 µM (active).

The nature of the next experiment: CCTE_Shafer_MEA_acute_burst_percentage_std: CCTE's Neural Acute Assay for Standard Deviation of Burst Percentage, Shafer Lab (AID 2284018; active = hit-call score of the fitted dose curve at least 0.9, where 1 is the maximum; inactive = score below 0.9;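 also: fitted in the negative direction so actives lower burst percentage SD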). An outline of the steps: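 Primary rat cortical neurons on 16-electrode MEA wells were recorded 40 min at baseline (DIV 13 or 15), then 40 min after compound (0.03-40 uM), at 37 C. Well value is SD across electrodes of spikes-in-bursts/total spikes; endpoint is percent change, DMSO-referenced.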
Regarding `CCOC(=O)c1ccccc1C(=C1C=C(Br)C(=O)C(Br)=C1)c1cc(Br)c(O)c(Br)c1`, the call was inactive. In the case of `Nc1ncn([C@@H]2O[C@H](CO)[C@@H](O)[C@H]2O)c(=O)n1`, the AC50 was 15 µM (active). As for `CCCCC(CC)COC(=O)c1ccccc1O` (stereo not given), the compound was called inactive.

The next experiment is described as follows: CCTE_Shafer_MEA_acute_per_network_burst_spike_number_mean: CCTE's Neural Acute Assay for Average Number of Spikes in a Network Burst, Shafer Lab (AID 2284019; active = hit-call score of the fitted dose curve at least 0.9, where 1 is the maximum; inactive = score below 0.9;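 as to AC50: curve fitted for loss of signal so actives reduce spikes per network burst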). The procedure, abridged:
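Primary rat cortical neurons on 16-electrode MEA wells, DIV 13 or 15, 37 C; 40-min baseline then 40-min recording with compound (0.03-40 uM). Spikes per network burst (total spikes/number of bursts) expressed as percent change from baseline, DMSO reference.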
Consider `CCOC(=O)c1ccccc1C(=C1C=C(Br)C(=O)C(Br)=C1)c1cc(Br)c(O)c(Br)c1`, for which the result was inactive. For `Nc1ncn([C@@H]2O[C@H](CO)[C@@H](O)[C@H]2O)c(=O)n1`, the AC50 was 0.992 µM (active). Consider `CCCCC(CC)COC(=O)c1ccccc1O` (stereo not given), for which the compound was called inactive.

A further experiment can be described thus: CCTE_Shafer_MEA_acute_per_network_burst_spike_number_std: CCTE's Neural Acute Assay for Standard Deviation of Number of Spikes in a Network Burst, Shafer Lab (AID 2284020; active = hit-call score of the fitted dose curve at least 0.9, where 1 is the maximum; inactive = score below 0.9;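 also: fitted for decrease in spike-number SD versus DMSO so actives lower it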). The procedure, abridged: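 Primary rat cortical neurons on 48-well MEAs (16 electrodes/well) recorded at DIV 13 or 15: 40-min baseline, then 40 min with compound (0.03-40 uM), 37 C. Value is percent change in SD of spikes per network burst, relative to DMSO.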
In the case of `CCOC(=O)c1ccccc1C(=C1C=C(Br)C(=O)C(Br)=C1)c1cc(Br)c(O)c(Br)c1`, the outcome was inactive. In the case of `Nc1ncn([C@@H]2O[C@H](CO)[C@@H](O)[C@H]2O)c(=O)n1`, the compound was called inactive. With `CCCCC(CC)COC(=O)c1ccccc1O` (stereo not given), the compound was classed as inactive.

Another experiment can be described thus: CCTE_Shafer_MEA_acute_per_network_burst_electrodes_number_mean: CCTE's Neural Acute Assay for Mean Number of Electrodes in a Network Burst, Shafer Lab (AID 2284021; active = hit-call score of the fitted dose curve at least 0.9, where 1 is the maximum; inactive = score below 0.9;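 also: curves fitted for decreases only so hits reduce electrodes per burst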). The procedure, abridged:
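Rat primary cortical neurons on 48-well MEAs, DIV 13 or 15, were treated at 0.03-40 uM. Spikes were detected at 8x rms noise and recorded at 37 C. The mean electrodes per network burst in a 40 min exposure recording was expressed as percent change from a 40 min baseline.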
`CCOC(=O)c1ccccc1C(=C1C=C(Br)C(=O)C(Br)=C1)c1cc(Br)c(O)c(Br)c1`: the call was inactive.

Take `Nc1ncn([C@@H]2O[C@H](CO)[C@@H](O)[C@H]2O)c(=O)n1`: the AC50 is 5 µM (active). Take `CCCCC(CC)COC(=O)c1ccccc1O` (stereo not given): the compound was classed as inactive.
